Experimental data published in PubChem BioAssay (Tox21).
Where “and” joins values, the source holds several entries; their conditions need not be identical. Equal values may be shown once. Records with an inconclusive call do not appear. Calls of active or inactive are those of the source. Unless noted, the call rests on the fitted dose curve; in most records, active means well fitted curve in the direction sought with a large enough effect in the repeat runs; inconclusive means weak or mixed curves; inactive means no such curve, though single readings can be large; an effect the other way counts as inactive or inconclusive.

How the values were obtained:
[1] = qHTS assay to identify small molecule antagonists of the estrogen receptor alpha (ER-alpha) signaling pathway using the BG1 cell line in the presence of 0.1 nM 17-beta-estradiol - cell viability counter screen (AID 1259241); further: nearly all actives have a fitted effect of over 40% in size
Method in brief: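 CellTiter-Fluor read (30 min, 37C) on ER-alpha/ERE-luc VM7Luc4E2 cells; 22 hr compound treatment; agonist 0.1 nM E2 final; same-well multiplex.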

[2] = qHTS assay to identify small molecule antagonists of the androgen receptor (AR) signaling pathway using the MDA cell line in the presence of 0.5 nM R1881 - cell viability counter screen (AID 1259242); further: nearly all actives have a fitted effect of over 45% in size
Method in brief: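 Cytotoxicity toward MDA-kb2 cells is measured by CellTiter-Fluor live-cell protease fluorescence after 16 hr compound exposure at 37C in the presence of 0.5 nM R1881 stimulator.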

[3] = qHTS assay to identify small molecule HDAC inhibitors (AID 1259364); further: nearly all actives have a fitted effect of over 45% in size; further: potency means the concentration at half of the fitted maximal effect
Method in brief: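 Homogeneous cell-based luminescent assay of endogenous class I/II HDAC activity; HCT-116 cells, 2 h compound exposure, 30 min HDAC-Glo development at RT.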

[4] = qHTS assay to identify small molecule HDAC inhibitors - cell viability counter screen (AID 1259365); further: series mostly up to about 92 µM; nearly all actives have a fitted effect of over 50% in size
Method in brief: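 To flag cytotoxic hits, 1,500 wild-type HCT-116 cells per well, plated the day before, receive test compounds for 2hr at 37 C before CellTiter-Glo reagent and a luminescence read.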

[5] = qHTS assay to identify small molecule agonists of the sonic hedgehog signaling (Shh) pathway - cell viability counter screen (AID 1259366); further: nearly all actives have a fitted effect of over 50% in size; further: potency means the concentration at half of the fitted maximal effect
Method in brief: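 Fluorescence from CellTiter-Fluor reports live cells in this counter screen. NIH/3T3-derived Gli1-Luc reporter cells receive test compounds for 24hr at 37C; reagent goes in at 23hr.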

[6] = qHTS assay to identify small molecule antagonists of the sonic hedgehog signaling (Shh) pathway - cell viability counter screen (AID 1259367); further: nearly all actives have a fitted effect of over 55% in size; further: potency means the concentration at half of the fitted maximal effect
Method in brief: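 Using CellTiter-Fluor, viability of Gli1-Luc reporter 3T3 cells is read by fluorescence in the wells used for the Shh luciferase assay. Treatment lasts 23 hr with conditioned medium, then reagent 1 hr at 37C.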

[7] = qHTS assay to identify small molecule agonists of the sonic hedgehog signaling (Shh) pathway (AID 1259368; calls by dose curve;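 further: NIH/3T3-derived 3T3Gli1-Luc cells carrying a stable Gli1-driven firefly luciferase reporter; series mostly up to about 92 µM; nearly all actives have a fitted effect of over 15% in size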)
Method in brief: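 Steps: seed 3T3 Gli1-Luc cells, incubate 4 hr at 37 C, pin-transfer compounds in DMSO alongside a positive control, incubate 24 hr, add luciferase detection reagent, wait 30 min at room temperature, read luminescence.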

[8] = qHTS assay to identify small molecule antagonists of the sonic hedgehog signaling (Shh) pathway (AID 1259369; calls by dose curve; further: nearly all actives have a fitted effect of over 45% in size; further: potency means the concentration at half of the fitted maximal effect)
Method in brief: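 Inhibition of Shh signalling is measured as reduced Gli1-response-element firefly luciferase output in an NIH/3T3-derived stable reporter clone stimulated with conditioned medium for 24hr.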

[9] = qHTS assay to identify small molecule agonists of the androgen receptor (AR) signaling pathway in the presence of an antagonist - cell viability counter screen (AID 1259379); further: nearly all actives have a fitted effect of over 25% in size; further: potency means the concentration at half of the fitted maximal effect
Method in brief: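 Fluorescence from CellTiter-Fluor, added after 15 hr and read 1 hr later, gave cell viability. Cells were MDA-kb2 exposed to compounds (15 concentrations) in the presence of 3.0uM nilutamide at 37C, 0% CO2.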

[10] = qHTS assay to identify small molecule agonists of the estrogen receptor beta (ER-beta) signaling pathway - cell viability counter screen (AID 1259380); further: nearly all actives have a fitted effect of over 30% in size; further: potency means the concentration at half of the fitted maximal effect
Method in brief: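 Same-well viability counter screen. Cells: ER-beta-UAS-bla HEK293T, plated 6 hr before compound, in 2% charcoal-stripped FBS. Compound exposure 16 hr, 37C; viability by CellTiter-Glo luminescence after 30 min at room temperature.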

[11] = qHTS assay to identify small molecule antagonists of the estrogen receptor beta (ER-beta) signaling pathway - cell viability counter screen (AID 1259382); further: nearly all actives have a fitted effect of over 55% in size; further: potency means the concentration at half of the fitted maximal effect
Method in brief: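 Following a 6 hr plating period, HEK293T cells carrying a UAS-driven beta-lactamase reporter under ER-beta control received compounds and 1nM E2 (final). After 16 hr at 37C and 2 hr substrate loading, CellTiter-Glo luminescence indicated viability.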

[12] = qHTS assay to identify small molecule agonists or antagonists of the thyroid stimulating hormone receptor (TSHR) signaling pathway - wild type cell line counter screen (AID 1259384; calls by dose curve)
Method in brief: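 Counter screen in untransfected Hek293: compounds (15-point titration, triplicate) plus phosphodiesterase inhibitor Ro20-1724 added after 18 h plating; 30 min RT. Intracellular cAMP via competitive d2/cryptate immunoassay, 1 h incubation.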

[13] = target: Thyrotropin receptor (Homo sapiens) (UniProt P16473); test: qHTS assay to identify small molecule antagonists of the thyroid stimulating hormone receptor (TSHR) signaling pathway (AID 1259385; calls by dose curve; further: nearly all actives have a fitted effect of over 20% in size)
Sequence of Thyrotropin receptor (Homo sapiens) (P16473 whole entry, looked up): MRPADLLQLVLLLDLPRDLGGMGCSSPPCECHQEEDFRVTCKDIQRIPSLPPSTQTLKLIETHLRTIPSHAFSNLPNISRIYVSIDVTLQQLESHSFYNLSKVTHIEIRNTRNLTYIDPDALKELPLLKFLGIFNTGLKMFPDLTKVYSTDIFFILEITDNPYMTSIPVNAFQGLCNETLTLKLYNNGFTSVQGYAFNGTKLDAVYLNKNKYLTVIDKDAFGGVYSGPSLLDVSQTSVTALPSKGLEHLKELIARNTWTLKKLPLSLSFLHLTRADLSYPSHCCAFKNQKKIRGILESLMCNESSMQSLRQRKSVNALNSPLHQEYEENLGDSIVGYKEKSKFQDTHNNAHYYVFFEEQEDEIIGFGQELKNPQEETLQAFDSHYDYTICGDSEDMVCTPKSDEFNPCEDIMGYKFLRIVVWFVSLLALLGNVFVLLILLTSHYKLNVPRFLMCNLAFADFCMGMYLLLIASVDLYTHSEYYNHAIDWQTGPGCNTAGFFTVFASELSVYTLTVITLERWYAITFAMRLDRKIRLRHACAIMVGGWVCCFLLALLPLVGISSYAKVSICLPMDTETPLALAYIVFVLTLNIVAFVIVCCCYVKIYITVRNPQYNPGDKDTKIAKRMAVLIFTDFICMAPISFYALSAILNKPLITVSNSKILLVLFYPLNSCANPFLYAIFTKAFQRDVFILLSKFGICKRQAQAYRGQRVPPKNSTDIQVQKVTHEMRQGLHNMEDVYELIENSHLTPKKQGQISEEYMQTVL
Method in brief: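 Antagonist mode: compound-treated TSHR-expressing HEK293 cells were stimulated with 1.5 ng/mL TSH (final) in presence of Ro20-1724 for 30 min at RT. HTRF cAMP detection after 1 h; each compound tested at 15 concentrations, triplicate.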

[14] = target: Estrogen receptor beta (Homo sapiens) (UniProt Q92731); test: qHTS assay to identify small molecule agonists of the estrogen receptor beta (ER-beta) signaling pathway (AID 1259377; active means well fitted activation curve with a large enough effect in the signal ratio in the repeat runs, not every such curve was filed as active; the % refers to the signal ratio)
Sequence of Estrogen receptor beta (Homo sapiens) (Q92731 whole entry, looked up): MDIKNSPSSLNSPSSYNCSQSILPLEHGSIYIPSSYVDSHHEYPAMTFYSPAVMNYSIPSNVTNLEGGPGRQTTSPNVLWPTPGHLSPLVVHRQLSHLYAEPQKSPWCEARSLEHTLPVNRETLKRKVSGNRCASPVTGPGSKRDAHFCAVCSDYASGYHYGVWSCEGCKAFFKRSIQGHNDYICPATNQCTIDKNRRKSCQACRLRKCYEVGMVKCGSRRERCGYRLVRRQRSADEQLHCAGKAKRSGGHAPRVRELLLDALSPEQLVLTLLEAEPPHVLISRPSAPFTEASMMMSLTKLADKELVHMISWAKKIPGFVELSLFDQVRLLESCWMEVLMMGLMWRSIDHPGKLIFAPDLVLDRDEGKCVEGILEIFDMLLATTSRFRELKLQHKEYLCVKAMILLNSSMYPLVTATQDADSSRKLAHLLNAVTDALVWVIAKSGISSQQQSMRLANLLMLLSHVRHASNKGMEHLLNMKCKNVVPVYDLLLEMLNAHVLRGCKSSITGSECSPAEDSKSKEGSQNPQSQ
Method in brief: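 Screening used GripTite ER-beta-UAS-bla cells held in 2% charcoal-stripped FBS medium. After overnight (16 hr) compound incubation at 37C, beta-lactamase activity was detected with a FRET substrate by fluorescence.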

[15] = target: Estrogen receptor beta (Homo sapiens) (UniProt Q92731); test: qHTS assay to identify small molecule antagonists of the estrogen receptor beta (ER-beta) signaling pathway (AID 1259378; active means well fitted inhibition curve with a large enough effect in the signal ratio in the repeat runs, not every such curve was filed as active; the % refers to the signal ratio)
Method in brief: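 Antagonist mode: compounds added to beta-lactamase reporter HEK293T ER-beta-UAS cells stimulated with E2 (1nM final), 16 hr at 37C. LiveBLAzer B/G FRET substrate, 2 hours room temperature, fluorescence read-out.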

[16] = qHTS assay to identify small molecule phospholipidosis (PLD) inducers (AID 1259344; active means well fitted curve in the direction sought with a large enough effect; an effect the other way counts as inactive or inconclusive)
Method in brief: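 Fluorescent phospholipid staining (LipidTOX Red) measured by automated microscopy in fixed HepG2 cells after 24 h treatment; nuclei counterstained with Hoechst 33342; amiodarone as reference inducer.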

[17] = target: Androgen receptor (Homo sapiens) (UniProt P10275); test: qHTS assay to identify small molecule antagonists of the androgen receptor (AR) signaling pathway using the MDA cell line in the presence of 0.5 nM R1881 (AID 1259243); further: nearly all actives have a fitted effect of over 50% in size; further: potency means the concentration at half of the fitted maximal effect
Sequence of Androgen receptor (Homo sapiens) (P10275 whole entry, looked up): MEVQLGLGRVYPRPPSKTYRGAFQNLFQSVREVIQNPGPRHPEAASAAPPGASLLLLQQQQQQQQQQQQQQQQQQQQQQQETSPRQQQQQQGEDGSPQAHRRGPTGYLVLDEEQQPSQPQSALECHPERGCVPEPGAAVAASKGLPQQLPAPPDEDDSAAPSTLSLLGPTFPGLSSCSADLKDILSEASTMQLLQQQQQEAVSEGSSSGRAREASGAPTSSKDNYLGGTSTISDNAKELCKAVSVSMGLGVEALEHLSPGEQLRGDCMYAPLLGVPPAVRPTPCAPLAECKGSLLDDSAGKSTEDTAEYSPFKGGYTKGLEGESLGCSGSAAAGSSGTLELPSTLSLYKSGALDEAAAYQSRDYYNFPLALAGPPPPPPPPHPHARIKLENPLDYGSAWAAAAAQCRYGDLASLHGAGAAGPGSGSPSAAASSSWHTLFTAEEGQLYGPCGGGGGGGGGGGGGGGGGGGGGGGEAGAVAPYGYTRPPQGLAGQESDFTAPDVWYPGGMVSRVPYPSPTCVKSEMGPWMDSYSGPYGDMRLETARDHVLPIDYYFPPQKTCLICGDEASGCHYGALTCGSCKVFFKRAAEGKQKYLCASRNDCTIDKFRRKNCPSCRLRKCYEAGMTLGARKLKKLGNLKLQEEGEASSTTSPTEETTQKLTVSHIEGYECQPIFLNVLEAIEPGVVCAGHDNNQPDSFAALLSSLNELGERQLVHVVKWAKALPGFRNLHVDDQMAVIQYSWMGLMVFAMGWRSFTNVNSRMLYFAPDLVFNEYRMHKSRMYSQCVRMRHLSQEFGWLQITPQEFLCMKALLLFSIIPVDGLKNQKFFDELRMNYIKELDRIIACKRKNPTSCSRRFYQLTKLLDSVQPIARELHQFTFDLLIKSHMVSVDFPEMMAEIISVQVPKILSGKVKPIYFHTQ
Method in brief: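 Steps: seed MDA-kb2 cells, incubate 5 hr at 37C; pin-transfer compounds in DMSO; add R1881 to 0.5 nM final; incubate 16 hr; add ONE-Glo, wait 30 min at room temperature; read luminescence.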

[18] = target: Estrogen receptor (Homo sapiens) (UniProt P03372); test: qHTS assay to identify small molecule antagonists of the estrogen receptor alpha (ER-alpha) signaling pathway using the BG1 cell line in the presence of 0.1 nM 17-beta-estradiol (AID 1259244); further: nearly all actives have a fitted effect of over 50% in size; further: potency means the concentration at half of the fitted maximal effect
Sequence of Estrogen receptor (Homo sapiens) (P03372 whole entry, looked up): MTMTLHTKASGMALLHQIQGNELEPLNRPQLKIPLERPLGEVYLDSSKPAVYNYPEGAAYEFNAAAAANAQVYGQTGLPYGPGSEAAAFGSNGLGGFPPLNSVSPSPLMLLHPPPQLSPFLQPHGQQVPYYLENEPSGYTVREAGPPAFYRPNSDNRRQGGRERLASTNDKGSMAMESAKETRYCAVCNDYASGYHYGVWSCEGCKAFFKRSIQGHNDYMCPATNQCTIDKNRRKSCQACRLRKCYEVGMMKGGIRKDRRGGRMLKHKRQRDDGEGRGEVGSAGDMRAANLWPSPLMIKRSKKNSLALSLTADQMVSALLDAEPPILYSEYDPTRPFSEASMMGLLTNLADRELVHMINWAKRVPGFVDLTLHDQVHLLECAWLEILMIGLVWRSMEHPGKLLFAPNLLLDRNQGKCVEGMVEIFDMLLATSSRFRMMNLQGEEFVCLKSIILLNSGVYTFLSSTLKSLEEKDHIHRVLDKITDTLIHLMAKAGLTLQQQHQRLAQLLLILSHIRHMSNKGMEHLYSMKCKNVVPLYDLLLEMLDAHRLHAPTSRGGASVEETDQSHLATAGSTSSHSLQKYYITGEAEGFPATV
Method in brief: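 After 5 days in hormone-depleted medium (charcoal-stripped serum, no phenol red), VM7Luc4E2 cells were seeded, incubated 24 h, then co-treated with compound and 0.1 nM (final) estradiol for 22 h before luminescence detection.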

[19] = target: Androgen receptor (Homo sapiens) (UniProt P10275); test: qHTS assay to identify small molecule agonists of the androgen receptor (AR) signaling pathway in the presence of an antagonist (AID 1259381; calls by dose curve; further: nearly all actives have a fitted effect of over 15% in size)
Method in brief: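 Cells are MDA-kb2 (human breast carcinoma, MMTV-luc, AR/GR responsive). Nilutamide is present at 3.0uM final throughout; compounds are added at 15 concentrations and incubated 16hr at 37C before ONE-Glo luminescence detection.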

[20] = target: Estrogen receptor (Homo sapiens) (UniProt P03372); test: qHTS assay to identify small molecule agonists of the estrogen receptor alpha (ER-alpha) signaling pathway in the presence of an antagonist (AID 1259383; calls by dose curve; further: top concentration of the series differs between compounds; nearly all actives have a fitted effect of over 15% in size)
Method in brief: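 Cells are hormone-deprived for 5 days (charcoal-stripped FBS, no phenol red), plated for 24hr, spiked with 10.0nM ICI-182,780, then dosed at 15 concentrations. After 22hr at 37C, ONE-Glo luminescence reports ERE-luciferase activity.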

Measured: Potency

c1ccc(CSCc2ccccc2)cc1
inactive: [1] | [2] | [4] | [5] | [6] | [7] | [8] | [9] | [10]
active: [3] 24.3 µM

CCN(C(=O)N(CC)c1ccccc1)c1ccccc1
not listed: [8] | [14] | [15] | [16] | [17] | [18] | [19] | [20]
inactive: all other assays above

Oc1ccc2cc(SSc3ccc4cc(O)ccc4c3)ccc2c1
inactive: [1] | [2] | [3] | [4] | [7] | [11] | [12] | [13]
active: [8] 19.4 µM and 21.7 µM | [9] 61.2 µM and 61.1 µM

CC(C)CCCCCCCCCCCCCCC(=O)O
active: [10] 54.5 µM
not listed: [12] | [13] | [16] | [17] | [18] | [19] | [20]
inactive: all other assays above

C/C=C1/C(=O)C[C@H]2[C@@H]3CCC4=CC(=O)CC[C@]4(C)[C@H]3CC[C@]12C
active: [9] 54.3 µM
inactive: [1] | [2] | [3] | [4] | [6] | [7]

CCCC1O[C@@H]2C[C@H]3[C@@H]4CCC5=CC(=O)C=C[C@]5(C)[C@H]4[C@@H](O)C[C@]3(C)[C@]2(C(=O)CO)O1 (some centres undefined)
active: [8] 7.7 µM
inactive: [1] | [2] | [16] | [3] | [4] | [7] | [14] | [9]

Clc1ccc2n[nH]nc2c1
not listed: [14] | [15] | [16] | [17] | [18] | [19] | [20]
inactive: all other assays above

COc1cc(-c2ccc(N=C=O)c(OC)c2)ccc1N=C=O
not listed: [12] | [13] | [16] | [17] | [18] | [19] | [20]
inactive: all other assays above

Cc1ccc(O)c2ncccc12
active: [17] 10.6 µM | [18] 11.9 µM | [5] 1.33 µM | [6] 1.33 µM | [8] 0.531 µM
not listed: [2] | [9] | [10] | [11] | [14] | [15]
inactive: all other assays above

Cn1cc(C(=O)[C@@H]2CCc3nc[nH]c3C2)c2ccccc21
active: [8] 15 µM
not listed: [2] | [6] | [10] | [11] | [17] | [19]
inactive: all other assays above

CCCCN1C(=O)[C@@H]([C@H](O)C2CCCCC2)NC(=O)C12CCN(Cc1ccc(Oc3ccc(C(=O)O)cc3)cc1)CC2
inactive: [1] | [2] | [4] | [7] | [14] | [11] | [20] | [12]

CCCCCOC(=O)CCCC
not listed: [2] | [11] | [16] | [17] | [19]
inactive: all other assays above

O=C(O)c1ccc(Cl)c(Cl)c1
not listed: [2] | [16]
inactive: all other assays above

O=C1Cc2cc(CCN3CCN(c4nsc5ccccc45)CC3)c(Cl)cc2N1
active: [5] 23.7 µM | [8] 29.8 µM | [10] 23.7 µM
not listed: [2] | [6] | [9] | [11] | [15] | [17] | [19]
inactive: all other assays above

Cc1cc(O)c(C(C)(C)C)cc1C(C)(C)C
active: [17] 61.1 µM | [18] 54.5 µM | [5] 61.1 µM | [8] 48.6 µM | [10] 54.5 µM | [11] 61.1 µM
inactive: [1] | [3] | [7] | [19] | [20] | [12] | [13]

CC(C)(C)C(=O)OCOC(=O)[C@@H]1N2C(=O)[C@@H](NC(=O)[C@H](N)c3ccccc3)[C@H]2SC1(C)C
not listed: [2] | [17] | [19]
inactive: all other assays above
